# Laboratory results: PubChem BioAssay AID1209 (Sanford-Burnham Center for Chemical Genomics, 2008)
# The campaign covered roughly 190,000 compounds. About 810 (0.43%) were called active. Shown is part of a subset that was picked to be rich in actives. Values without a mark were called inactive. No stated cut-off is given here; in the data, active means inhibition above about 50%; inactive means the rest.
# Target: Mannose-6-phosphate isomerase (Homo sapiens) (UniProt P34949)
# Test: inhibitors of human PMI, primary screen, biochemical, fluorescence intensity, coupled assay (AID 1209);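 further: plate controls were DMSO vehicle for no effect and wells lacking substrate for full effect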
# Details: purified PMI enzyme, at 20 µM, stronger effect = higher value
# Chain of Mannose-6-phosphate isomerase (Homo sapiens) (P34949 whole entry, looked up): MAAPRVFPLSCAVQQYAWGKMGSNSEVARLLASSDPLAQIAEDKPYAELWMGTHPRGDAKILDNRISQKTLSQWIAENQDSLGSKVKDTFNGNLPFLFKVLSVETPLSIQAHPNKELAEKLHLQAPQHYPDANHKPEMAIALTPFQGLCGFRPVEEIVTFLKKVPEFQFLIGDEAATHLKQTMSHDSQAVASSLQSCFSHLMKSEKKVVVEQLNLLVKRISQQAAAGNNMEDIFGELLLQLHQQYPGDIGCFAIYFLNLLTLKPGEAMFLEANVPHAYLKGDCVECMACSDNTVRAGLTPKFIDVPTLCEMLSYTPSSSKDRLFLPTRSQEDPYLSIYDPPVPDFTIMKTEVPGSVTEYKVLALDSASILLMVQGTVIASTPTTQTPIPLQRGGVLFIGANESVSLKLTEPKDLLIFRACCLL
row,SMILES,inhibition
1,COC(=O)Nc1ccc(S(=O)(=O)Nc2cnc3ccccc3n2)cc1,-10.9%
2,Fc1ccc(COc2ccc(/C=N/n3cnnc3)cc2)cc1,-3.3%
3,CC1(C)C(=O)OC(c2cccn2-c2ccc([N+](=O)[O-])cc2)C(C)(C)C1=O (stereo not given),67.5% (active)
4,CC(C)CN(CC(C)C)S(=O)(=O)N1CCC(C(=O)NCc2cccnc2)CC1,55.2% (active)
5,CCC(C)c1ccccc1NC(=O)Cc1coc2cc3c(cc12)CCC3 (stereo not given),19.4%
6,c1ccc(CC2CCN(Cc3nc(-c4ccccc4)no3)CC2)cc1,16.3%
7,Cc1ccc(NC2=CC(=O)CC(c3ccccc3)C2)cc1 (stereo not given),7.6%
8,O=C(Cc1csc(NC(=O)c2ccccc2)n1)NO,67.6% (active)
9,N#CCN1CCCC(C(N)=O)C1 (stereo not given),-5.3%
10,CCCCn1c(SCC(=O)OCC)nc2c1c(=O)[nH]c(=O)n2C,3.6%
11,O=C(NN1C(=O)C2C3C=CC(C3)C2C1=O)c1ccncc1 (stereo not given),-0.6%
12,Cc1ccc(O)c(C(=O)c2cnc3c(c2)CN(C)C(=O)N3)c1,3.7%
13,O=C(Nc1ccc(N2CCOCC2)c2nonc12)C1CCCC1,53.4% (active)
14,COc1ccc(C(=O)C[N+]2(C)CCOCC2)cc1,81.3% (active)
15,Cc1ccc(OCC(=O)N/N=C/c2ccco2)cc1,-1.5%
16,COc1ccc(F)cc1C(=O)C1CCCN(Cc2ccc(Oc3ncccn3)cc2)C1 (stereo not given),-3.3%
17,CCOC(=O)C1CCCN(C(=O)c2ccc(Cl)c(S(=O)(=O)N3CCCCCC3)c2)C1 (stereo not given),-22.1%
18,Cc1ccc(C)c(NC(=S)N(Cc2ccc(Cl)cc2)Cc2ccc(C(=O)O)cc2)c1,-4.3%
19,Cc1ccc(-c2nnc3n2N=C(c2ccc(Br)cc2)CS3)cc1,-12.4%
20,CCN(CC)S(=O)(=O)c1ccc(NC(=O)C2CCCN(C(=O)c3ccc(Cl)cc3)C2)cc1 (stereo not given),14.2%
21,CCCNC(=O)c1ccccc1NC(=O)c1ccccc1SC,0.3%
22,COC(=O)c1c(-c2ccc(C)cc2)csc1NC(=O)C1CC=CCC1C(=O)O (stereo not given),7.7%
23,COc1cc2nc(NC(=O)c3ccc(Cl)cc3)[nH]c(=O)c2cc1OC,25.5%
24,CC(=O)c1cc2c(=O)c3cc(C)ccc3oc2nc1C,3.2%
25,O=[N+]([O-])c1ccc2c(c1)ncn2-c1ccccc1,-3.3%
